Rows were chosen to be rich in hits. Some 7.3% of all compounds tested hit in one or more screens of this group.
HCMV inh – inhibitors of human cytomegalovirus. 4.5% of 410,000 active. HFF cells, HCMV-luciferase reporter, 72 h; hits give low values. activity change, negative = inhibition, % at 57.5 µM; in the data active means activity change below about -60%; inconclusive means no clear call, values can overlap the other calls; inactive means above about -39%
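Human foreskin fibroblasts infected with luciferase-reporter HCMV at MOI 1 PFU/cell, compounds at two doses. Luciferase measured 72 h post infection; normalized to buffer-only basal and Salinomycin (10uM) controls.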
FMDV antiviral – blocks foot and mouth disease virus | FMDV antiviral cell-based qHTS | Potency, µM (titrated, usually from 57.9 µM), usual class: inhibitors | 1.2% of 410,000 active | AID 1159524; calls by dose curve; tested in HEK293T cells; further: read-out not given here; nearly all actives have a fitted effect of over 45% in size
HCV inhibitor – inhibitors of hepatitis C virus infection | Huh7.5.1 HCVcc-Cre infection, luciferase reporter, 44 h | Potency, µM (series often up to 41.8 µM), most hits filed as inhibitors | 3.4% of 340,000 active | AID 651820
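Infectious HCVcc-Cre (~0.5 moi) was added to cells just after compound, with cells seeded 4 h earlier at 1,000 per well. Luciferase activity after 44 h culture reported infection; substrate was incubated 15 min at room temperature before reading.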
AmpC inh detg – AmpC beta-lactamase inhibition with detergent present. Potency, µM (top dose mostly 114 µM), most hits filed as inhibitors. AmpC hydrolysis of nitrocefin, absorbance 480 nm, 0.01% Triton. AID 485294. P00811. 0.041% of 370,000 active; further: nearly all actives have a fitted effect of over 25% in size
Target sequence (P00811 whole entry, looked up): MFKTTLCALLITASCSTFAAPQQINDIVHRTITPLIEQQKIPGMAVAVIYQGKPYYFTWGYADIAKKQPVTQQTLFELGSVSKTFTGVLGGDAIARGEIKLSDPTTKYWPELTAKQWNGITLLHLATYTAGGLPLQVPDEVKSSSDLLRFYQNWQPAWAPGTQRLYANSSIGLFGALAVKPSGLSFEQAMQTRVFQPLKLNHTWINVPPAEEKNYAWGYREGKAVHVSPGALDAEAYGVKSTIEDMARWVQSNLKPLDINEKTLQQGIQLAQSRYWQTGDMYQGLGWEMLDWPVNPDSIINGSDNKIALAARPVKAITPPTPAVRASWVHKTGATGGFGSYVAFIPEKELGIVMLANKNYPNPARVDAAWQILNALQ
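20 mM phosphate pH 7.0 + 0.01% (detergent screen) or 0.0001% Triton X-100; 5.3 nM AmpC reagent; cpd preinc 15 min RT; nitrocefin (800 uM stock) to start; A480 q20 s × 4 min; Activity was normalised to no-enzyme and no-compound control wells.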
AmpC no deterg – inhibitors of E. coli AmpC beta-lactamase without detergent | P00811 | AmpC nitrocefin hydrolysis, absorbance 480 nm, 0.0001% Triton | Potency, µM (titrated, usually from 57.1 µM), usual class: inhibitors | 0.52% of 330,000 active; further: nearly all actives have a fitted effect of over 20% in size
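20 mM phosphate pH 7.0 + 0.01% (detergent screen) or 0.0001% Triton X-100; 5.3 nM AmpC reagent; cpd preinc 15 min RT; nitrocefin (800 uM stock) to start; A480 q20 s × 4 min; Activity was normalised to no-enzyme and no-compound control wells.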
Of the large screens only hits and unclear results are named; the others gave an inactive call. Unless noted, the call rests on the fitted dose curve; in most records, active means well fitted curve in the direction sought with a large enough effect; inconclusive means small, poorly fitted or top-dose-only effect, or another doubt; inactive means no such curve, though single readings can be large; an effect the other way counts as inactive or inconclusive.

N#Cc1c(C(F)(F)F)cc(-c2cccs2)nc1SCC(=O)Nc1ccc(Cl)cc1	HCMV inh -92, FMDV antiviral inconclusive (no result: HCV inhibitor, AmpC no deterg)
Cc1nc(C)c(-c2csc(Nc3ccccn3)n2)s1	HCV inhibitor 8.9µM
CCCCC(=O)Nc1ccc2c(c1)oc1ccccc12	HCV inhibitor inconclusive
CCCOc1ccc(C(O)(CCC)CCN2CCCCC2)cc1 (centres undefined)	HCV inhibitor 8.9µM, AmpC inh detg inconclusive
CCc1cccc(CC)c1NC(=O)CSc1nc2ccc(N3C(=O)C4C(C3=O)[C@H]3C=C[C@@H]4C3)cc2s1 (some centres undefined)	HCMV inh -71.5, FMDV antiviral inconclusive, HCV inhibitor inconclusive, AmpC inh detg inconclusive
Cc1ccc(N(CC(=O)N2CCN(c3cc(C)ccc3C)CC2)S(=O)(=O)c2c(C)nn(C)c2C)cc1	HCMV inh -72 (no result: HCV inhibitor, AmpC no deterg)
O=[N+]([O-])c1ccc(N2CCN(CCO)CC2)cc1Sc1ccccn1	none
COc1cccc(-c2nc3cc(SC)ccc3cc2CN(C(=O)c2sccc2C)C2CC2)c1	none (no result: HCMV inh, HCV inhibitor, AmpC inh detg, AmpC no deterg)
CC(Sc1ncc(S(=O)(=O)c2ccc(C(C)C)cc2)c(N)n1)C(=O)Nc1ccccc1 (centres undefined)	HCMV inh -73.8, FMDV antiviral inconclusive (no result: HCV inhibitor, AmpC no deterg)
O=C(CSc1nc(C2CC2)nc2ccccc12)Nc1ccccc1	HCV inhibitor inconclusive
Cc1ccc(C)c2c1[nH]c1ccccc12	HCV inhibitor 7.9µM
CC(CCc1ccccc1)NC(=O)COC(=O)c1ccc(NC(N)=O)cc1 (centres undefined)	HCMV inh -71
COc1ccc(C(=O)COC(=O)c2sc(C)nc2C)cc1Cl	HCV inhibitor inconclusive
CCOc1ccc(C2=Nn3c(nnc3-c3ccccc3OC)SC2)cc1	HCMV inh -94, HCV inhibitor inconclusive
Cc1ccc(OCC(=O)Nc2ccc3nc(SCC(=O)N4CCCC4)sc3c2)cc1	FMDV antiviral inconclusive (no result: HCV inhibitor, AmpC no deterg)
CCCC(=O)N1CC2(CCN(C(C)=O)CC2)c2c(n(C)c3cc(OC)ccc23)[C@H]1CO	none (no result: FMDV antiviral, HCV inhibitor, AmpC inh detg, AmpC no deterg)
Cc1ccccc1C(=O)c1c[nH]c(C(=O)N2CCN(c3ccccc3F)CC2)c1	FMDV antiviral inconclusive, HCV inhibitor inconclusive
NC(=O)[C@H]1CC2(CC(c3cccc(NC(=O)COc4ccc(Cl)cc4)c3)=NO2)CN1C(=O)Cc1ccc([N+](=O)[O-])cc1 (some centres undefined)	HCMV inh -78, FMDV antiviral inconclusive, HCV inhibitor 1.6µM
Cc1nc(SCC(=O)Nc2sccc2C(N)=O)c2c(C)c(C)sc2n1	FMDV antiviral inconclusive (no result: HCV inhibitor, AmpC inh detg, AmpC no deterg)
CN(CCc1ccccc1)C(=O)c1ccc(NC(=O)Cc2ccc(NC(=O)C3CCCN(C(=O)C4CCCC4)C3)cc2)cc1 (centres undefined)	HCMV inh -68, FMDV antiviral inconclusive, HCV inhibitor inconclusive (no result: AmpC inh detg, AmpC no deterg)
CC(C)(CNC(=O)c1ccc(NS(=O)(=O)c2ccc(Br)cc2)cc1)N1CCOCC1	none
COc1ccc(N=c2scc(-c3ccc(OC)cc3)n2CCO)cc1	HCMV inh -74, HCV inhibitor 6.3µM, AmpC inh detg inconclusive
COc1ccc2nc(Nc3nc4cc5c(cc4s3)OCO5)sc2c1	AmpC no deterg 22µM
CCOC(=O)c1ccc(NC(=O)c2nc(SC(C)C)ncc2Cl)cc1	none (no result: HCV inhibitor, AmpC no deterg)
Oc1c(Cl)c(Cl)c2ncccc2c1Cl	none (no result: AmpC inh detg, AmpC no deterg)
Cc1ccc(CN2C3=NCCCN3c3ccccc32)cc1	HCV inhibitor inconclusive
CCOc1ccc(CNc2ccc(N3CCN(Cc4ccccc4)CC3)cc2)cc1	HCV inhibitor 10µM
Cc1cccn2c(=O)c3cc(C(N)=S)c(=N)n(CCCN4CCOCC4)c3nc12	HCMV inh -64.0, FMDV antiviral inconclusive, HCV inhibitor inconclusive
CC(C)Cn1c(C(C)NC(=O)Cc2ccccc2)nc2ccccc21 (centres undefined)	AmpC inh detg inconclusive, AmpC no deterg 1.6µM
C=CCCC1CN(CC=C)S(=O)(=O)c2c(F)cccc2O1 (centres undefined)	none (no result: FMDV antiviral, HCV inhibitor, AmpC inh detg, AmpC no deterg)
C=C(C)C(=O)OC1(C(F)(F)F)Oc2cc(C)ccc2NC1=O (centres undefined)	HCMV inh -95, AmpC inh detg inconclusive
CC[N+]1(C)[C@@H]2CC[C@H]1CC(OC(=O)[C@H]1CCC(C(=O)OC3C[C@H]4CC[C@@H](C3)[N+]4(C)CC)(c3ccccc3)c3ccccc31)C2 (some centres undefined)	HCMV inh -69, AmpC inh detg inconclusive
CCN(CC)S(=O)(=O)c1ccc(Cl)c(NC(=S)NC(=O)C2CCCC2)c1	HCMV inh inconclusive, FMDV antiviral 20µM, HCV inhibitor 4µM
Cc1ccc(S(=O)(=O)Nc2cccc(-n3cnnn3)c2)cc1C	none

High-throughput results deposited in PubChem by National Center for Advancing Translational Sciences (NCATS).
